The panel holds about 83,000 compounds, 20% with a hit somewhere; the sample as a whole holds those more often.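 Growth was measured after 48 h exposure to one concentration of compound in 96-well plates. Values under 10 count as active.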 A number with no mark means an inactive call. The source made the active and inactive calls.
Experiments:
Test in all cases: NCI-60 one-dose screen, 48 h (100 = growth as untreated, 0 = no growth, -100 = all killed)
Conditions in all cases: 10 µM unless noted
[1] = test system: T-47D breast
[2] = test system: BT-549 breast
[3] = test system: MDA-MB-435 melanoma
[4] = test system: SW-620 colon
[5] = test system: MCF7 breast
[6] = test system: HCT-116 colon
[7] = test system: HCC-2998 colon
[8] = test system: KM12 colon

Compound | growth [1] | growth [2] | growth [3] | growth [4] | growth [5] | growth [6] | growth [7] | growth [8]
Cc1nc2ccccc2c(/C=C/c2ccccc2)c1C(=O)/C=C/c1ccc(C(F)(F)F)cc1 | -14.6% (active) | -25.6% (active) | -82.6% (active) | -32.9% (active) | -9.44% (active) | -64.5% (active) | -70.5% (active) | -58.9% (active)
O=c1cc(SCc2ccccc2)nc[nH]1 | 114% | 103% | 106% | 107% | 101% | 104% | 112% | 94.8%
CCOC(=O)c1nc(Nc2ccc(C(C)=O)cc2)sc1C | 93% | 106% | 100% | 101% | 92.9% | 99.8% | 114% | 101%
Cc1c(C(=O)/C=C/Nc2c(Cl)cc(S(N)(=O)=O)cc2Cl)sc2nc3ccccc3n12 | 97.8% | 102% | 103% | 101% | 102% | 105% | 124% | 101%
Oc1c(I)cc(I)cc1CNCCCN(Cc1ccccn1)Cc1ccccn1 | -57% (active) | -73.2% (active) | -90.7% (active) | -61.9% (active) | -56.3% (active) | -87% (active) | -82.5% (active) | -85.1% (active)
O=c1n(Cc2ccc3ccccc3c2)ccn1Cc1ccc2ccccc2c1 | 55.5% | 92.4% | 107% | 102% | 97.6% | 70.6% | 103% | 96.4%
CC(=O)O.CN1[CH-]N(Cc2ccc(C#N)cc2)c2ccccc21.[Ag+] | 69.7% | 102% | 106% | 57.9% | 97% | 105% | 113% | 86.9%
O=C(N/N=C/c1ccc(Cl)cc1)c1ccc(C(F)(F)F)nc1Nc1cccc(C(F)(F)F)c1 | 3.73% (active) | 9.33% (active) | 34.8% | 8.01% (active) | 0.997% (active) | -33.6% (active) | -38.9% (active) | 8.69% (active)
C=C1C(=O)O[C@H]2[C@H]1CC/C(COC(=O)C(C)c1ccc(CC(C)C)cc1)=C\CC[C@@]1(C)O[C@@H]21 (some centres not stated) | -35% (active) | -1.34% (active) | -11.7% (active) | -60.1% (active) | 9.15% (active) | -73.7% (active) | 72.2% | 31.8%
O=C(O)CCC/C=C\C[C@H]1C=CC(=O)/C1=C/C[C@@H](O)CCc1cccc(C(F)(F)F)c1 | 21.4% | 5.1% (active) | -53.5% (active) | -35.8% (active) | 11% | -66.4% (active) | -84.4% (active) | -47% (active)
N#CC1=C(N)Oc2c(sc3c(Br)cccc23)C1c1ccc(Br)cc1 (configuration not stated) | 23.3% | 48.3% | -53% (active) | 24.4% | 10.9% | 26.6% | 12.9% | 17.8%
COc1cc(C(=O)N/N=C/c2cc3cc(OCc4ccccc4)ccc3nc2OC)cc(OC)c1OC | 54.3% | 73.4% | 88.3% | 91.6% | 78.4% | 85.7% | 96.7% | 96.2%
O=C(Nc1ccc(Cl)cc1F)c1ccccc1O | 29.9% | 24.9% | 41.3% | 60.4% | 47.6% | 34.6% | 77.1% | 54.4%
CCCCC[C@H](O)C/C=C1/C(=O)C=C[C@@H]1C/C=C\CCCC(=O)O | 50.4% | 54.5% | 36.9% | 51.9% | 19% | 44.5% | 76.5% | 50.9%
